Inconclusive results are not listed. Activity calls are given as the source filed them. Calls follow the shape of the dose curve; as a rule, active = well fitted curve in the direction sought with a large enough effect; inconclusive = small, poorly fitted or top-dose-only effect, or another doubt; inactive = no such curve, though single readings can be large; an effect the other way counts as inactive or inconclusive.

The subject of test [1] is Zika virus NS2B-NS3 protease (unlinked). Nature of the test: Optimization of GU AMC qHTS for Zika virus inhibitors: Unlinked NS2B-NS3 protease assay (AID 1347151). Also: nearly all actives have a fitted effect of over 80% in size. The following applies: recombinant ZIKV NS2B-NS3 protease, fluorogenic AMC substrate; series mostly up to 52.5 µM. In a few lines:
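Percent inhibition is derived from the 15-min change in AMC fluorescence, normalized against no-inhibitor and no-enzyme controls, then fitted to a 4-parameter Hill curve. Aprotinin was the intraplate control.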
For orientation: qHTS replaces the single test concentration by a dilution series.

In a further test the target is Furin (Homo sapiens) (UniProt P09958). Nature of the test: Furin counterscreen qHTS for Zika virus inhibitors (AID 1347149). Also: nearly all actives have a fitted effect of over 70% in size. Also: potency is read from the fitted curve at half-maximal effect. Conditions: furin enzymatic counterscreen, fluorogenic substrate; series mostly up to 114 µM. An outline of the steps:
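Counterscreen measures cleavage of 2 microM BOC-RVRR-AMC, below its ~15 microM Km, by 5 nM full-length human furin at pH 7.0 after a 15-min compound preincubation. Inhibition derives from the 15-min fluorescence increase at 37C.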

Test [2] relates to Zika virus NS2B-NS3 protease (linked construct). Nature of the test: Confirmatory screen NINDS AMC qHTS for Zika virus inhibitors (AID 1347152). Also: potency is read from the fitted curve at half-maximal effect; nearly all actives have a fitted effect of over 70% in size. Conditions: Purified linked NS2B-NS3, AMC substrate fluorescence. In a few lines: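 In this dose-response qHTS, AMC release from 10 microM Bz-Nle-KRR-AMC by 1 nM linked protease is measured over 15 minutes (about 20% conversion) at pH 8.0. Percent inhibition is fitted to a 4-parameter Hill curve.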

The target of test [3] is N-terminal Xaa-Pro-Lys N-methyltransferase 1 (Homo sapiens) (UniProt Q9BV86). Nature of the test: qHTS Assay for Inhibitors of N-terminal methyltransferase 1 (NTMT1): LOPAC validation of the NTMT1 SAHH-coupled ThioGlo3 Assay (AID 1347143).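 Also: SAH from peptide methylation measured as thiol fluorescence via SAHH coupling and ThioGlo3; nearly all actives have a fitted effect of over 70% in size.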 The following applies: recombinant NTMT1, SAHH-coupled ThioGlo3 fluorescence; series mostly up to 114 µM. An outline of the steps:
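NTMT1 125nM + cpds (various conc.), 1 min RT; add SAM 100uM/SAHH 10uM/ThioGlo3 15uM (addition mix). SAHH-coupled thiol detection, Ex340/Em450, t0 and 30 min RT; signal normalized to background. LOPAC 1280-cpd pilot.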

Test [4] in a line: qHTS of pediatric cancer cell lines to identify multiple opportunities for drug repurposing: Confirmatory screen for RD cells (AID 1347124).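 Also: cells exposed to compound for 48 h before viability readout; nearly all actives have a fitted effect of over 65% in size.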 Conditions: RD rhabdomyosarcoma cell viability; series mostly up to 45.9 µM. The source says: (§1) Drug repurposing or repositioning has been offered as a strategy for drug development in oncology programs. This approach has special potential for childhood cancers and other rare or orphan diseases, where the expected return on new drug development has been a disincentive to pharmaceuticals.
(§2) In this project we exploit the poly-pharmacology of drugs to discover new indications via phenotypic screening of a panel of 19 well-characterized cell lines derived from solid tumors seen in children and adolescents. The goal is to identify approved drugs with previously unrecognized anticancer properties that has the potential to reveal new mechanisms and biological processes involved in carcinogenesis or drug resistance. We employed a titration-based paradigm (quantitative high-throughput screening or qHTS), where all compounds were tested at multiple concentrations for their effect on cell viability. Concentration-response curves (CRCs) were derived directly from the primary screen, and both potency and efficacy values were used to identify compounds with robust bioactivity profiles. We screened the NIH Chemical Genomics Center (NCGC) Pharmaceutical Collection (NPC) and Mechanism Interrogation Plate (MIPE) small molecule collections of approved and investigational compounds against these cell lines; and measured metabolically active cells after 48 hours of compound treatment as a proxy for cell viability.
(§3) Assay Submitter: Nathalia J. Martinez, National Center for Advancing Translational Sciences, National Institutes of Health, Rockville, MD, USA; email: natalia.martinez@nih.gov
(§4) [1] Shen, M et al. Quantitative high-throughput phenotypic screening of pediatric cancer cell lines identifies multiple opportunities for drug repurposing. Oncotarget 2017 Dec 19;9(4):4758-4772. PMID 29435139.
(§5) The cells were obtained from University of North Carolina (UNC), Pediatric Preclinical Testing Program (PPT), and Coriell Institute (CI).
(§6) qHTS cell viability assay:
(§7) Cells were assayed in growth media at a density of 500-1,000 cells/well. Five microliters of cells were dispensed into 1,536-well, white, solid-bottom, TC-treated plates (Greiner Bio One) using a multidrop dispenser and incubated at 37 degrees C, 5% CO2, under a humidified atmosphere for 5 hours. Twenty-three nanoliters of compounds and controls (neutral control DMSO or positive control bortezomib at final concentration of 2.3 µM) were subsequently transferred by Kalypsys pintool. For primary screens, the MIPE collection was tested at 11-point dilutions (final concentrations range from 0.78 nM to 46 µM) and the NPC collection at 8-point dilutions (final concentrations range from 0.59 nM to 46 µM). Compounds tested in follow-up screens were assayed at 11-point dilutions. Cells were incubated for 48 hours, followed by addition of 3 µL of CellTiter-Glo (Promega). After a 15 min incubation at room temperature, samples were analyzed for luminescence intensity using a ViewLux High-throughput CCD imager equipped with clear filters.

Test [5] is described as follows: qHTS of pediatric cancer cell lines to identify multiple opportunities for drug repurposing: Confirmatory screen for Rh18 cells (AID 1347125). Also: nearly all actives have a fitted effect of over 55% in size. Also: potency is read from the fitted curve at half-maximal effect. Conditions: Rh18 rhabdomyosarcoma cells, viability; series mostly up to 45.9 µM. An outline of the steps: (§8)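 Cells (500-1,000/well) rested 5 h, then received compounds for 48 h; metabolically active cells were measured by CellTiter-Glo luminescence. Final concentrations spanned up to 46 µM (MIPE, 11-point) or 0.59 nM-46 µM (NPC, 8-point) in primary screens, 11-point in follow-ups.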

A short description of test [6]: qHTS of pediatric cancer cell lines to identify multiple opportunities for drug repurposing: Confirmatory screen for Rh30 cells (AID 1347126). Also: nearly all actives have a fitted effect of over 55% in size. Also: potency is read from the fitted curve at half-maximal effect. The following applies: Rh30 rhabdomyosarcoma cell viability; series mostly up to 45.9 µM. In a few lines: as §8
A short description of test [7]: qHTS of pediatric cancer cell lines to identify multiple opportunities for drug repurposing: Confirmatory screen for Saos-2 cells (AID 1347127). Also: nearly all actives have a fitted effect of over 60% in size. Also: potency is read from the fitted curve at half-maximal effect. Conditions: Saos-2 osteosarcoma cell viability; series mostly up to 45.9 µM.
Excerpt: as §1, §2, §3, §4, §5, §6, §7

A short description of test [8]: qHTS of pediatric cancer cell lines to identify multiple opportunities for drug repurposing: Confirmatory screen for OHS-50 cells (AID 1347128).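 Also: compound exposure lasted 48 h at 37 degrees C; nearly all actives have a fitted effect of over 55% in size.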 Also: potency is read from the fitted curve at half-maximal effect. Conditions: OHS-50 osteosarcoma cells viability; series mostly up to 45.9 µM. An outline of the steps:
as §8

Test [9] is described as follows: qHTS of pediatric cancer cell lines to identify multiple opportunities for drug repurposing: Confirmatory screen for SK-N-SH cells (AID 1347129).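 Also: cells exposed to compound for 48 h before viability read; nearly all actives have a fitted effect of over 60% in size.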 Also: potency is read from the fitted curve at half-maximal effect. Conditions: SK-N-SH neuroblastoma cell viability; series mostly up to 46.1 µM. An outline of the steps: as §8

N-terminal Xaa-Pro-Lys N-methyltransferase 1 (Homo sapiens), sequence (Q9BV86 whole entry, looked up): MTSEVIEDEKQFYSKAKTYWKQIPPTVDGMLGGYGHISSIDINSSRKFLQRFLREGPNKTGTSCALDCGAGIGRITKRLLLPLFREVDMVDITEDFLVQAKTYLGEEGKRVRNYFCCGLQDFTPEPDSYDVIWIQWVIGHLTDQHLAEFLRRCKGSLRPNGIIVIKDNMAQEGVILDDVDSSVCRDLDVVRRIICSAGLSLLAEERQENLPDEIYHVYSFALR
Furin (Homo sapiens), sequence (P09958 whole entry, looked up): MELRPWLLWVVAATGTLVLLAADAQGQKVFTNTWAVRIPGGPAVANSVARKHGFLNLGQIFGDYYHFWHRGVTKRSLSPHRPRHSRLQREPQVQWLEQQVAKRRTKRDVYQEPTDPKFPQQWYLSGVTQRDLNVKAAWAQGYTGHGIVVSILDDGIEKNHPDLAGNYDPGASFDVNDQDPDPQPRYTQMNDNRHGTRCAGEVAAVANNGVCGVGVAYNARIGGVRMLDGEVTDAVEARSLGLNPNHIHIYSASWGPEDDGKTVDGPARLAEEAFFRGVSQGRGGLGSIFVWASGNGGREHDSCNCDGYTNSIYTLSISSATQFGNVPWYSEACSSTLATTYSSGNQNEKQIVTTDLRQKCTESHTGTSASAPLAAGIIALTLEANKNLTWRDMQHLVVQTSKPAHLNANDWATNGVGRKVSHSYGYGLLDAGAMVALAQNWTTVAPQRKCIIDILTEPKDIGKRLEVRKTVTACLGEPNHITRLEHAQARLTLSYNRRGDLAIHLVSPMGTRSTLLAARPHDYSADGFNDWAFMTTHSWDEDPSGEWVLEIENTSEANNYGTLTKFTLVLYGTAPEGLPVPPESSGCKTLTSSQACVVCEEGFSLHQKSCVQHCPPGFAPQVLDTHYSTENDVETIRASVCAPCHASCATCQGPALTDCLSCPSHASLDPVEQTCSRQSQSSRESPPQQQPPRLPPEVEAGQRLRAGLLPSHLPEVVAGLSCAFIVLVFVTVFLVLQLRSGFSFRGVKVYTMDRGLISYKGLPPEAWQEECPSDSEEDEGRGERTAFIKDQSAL

With `Cc1ncsc1CCCl`, in test [1], the result was inactive.
Consider `O=c1oc2ccccc2c(O)c1Cc1c(O)c2ccccc2oc1=O`, for which the Potency entry in the test with Furin (Homo sapiens) is “inactive”.
In the case of `C[C@]12CC[C@@H]3c4ccc(OC(=O)N(CCCl)CCCl)cc4CC[C@H]3[C@@H]1CC[C@@H]2O`, the Potency in test [2] was 21.5 µM (active).
For the compound `COc1ccc2c(c1OC)C(=O)O[C@H]2[C@@H]1c2cc3c(cc2CCN1C)OCO3`, in test [3], the result was inactive.
In the case of `O=C(CCCN1CCC2(CC1)C(=O)NCN2c1ccccc1)c1ccc(F)cc1`, the outcome in test [3] was inactive.
For the compound `CN1C(=O)CCS(=O)(=O)C1c1ccc(Cl)cc1` (stereo not drawn), the result in [3] and in [1] was inactive.
On to `C[C@](O)(CS(=O)(=O)c1ccc(F)cc1)C(=O)Nc1ccc(C#N)c(C(F)(F)F)c1`, for which the result in test [4] was inactive. In addition, the Potency entry in [5], in [6], in test [7], in test [8] and in test [9] was “inactive” in each case.
With `NCCc1ccc(O)cc1`, the outcome in test [3] and in test [1] was inactive.
As for `CCOP(=S)(OCC)Oc1ccc2c(C)c(Cl)c(=O)oc2c1`, the call in [4] was inactive. For the same compound, the Potency entry in [5], in test [6], in test [7], in test [8] and in test [9] was “inactive” throughout.
`O=C(N/N=C/c1ccc([N+](=O)[O-])o1)c1cc([N+](=O)[O-])cc([N+](=O)[O-])c1O`: the compound was called inactive in test [4]. The Potency result in test [5], in [6], in test [7], in test [8] and in test [9] was “inactive” throughout.
Regarding `C[C@]12CCC(=O)C=C1CC[C@@H]1[C@@H]2CC[C@@]2(C)[C@H]1CC[C@]2(C)O`, the outcome in [4] was inactive. The Potency result in test [5], in [6], in test [7], in test [8] and in test [9] was “inactive” throughout.
On to `O=C(Nc1ccc(Br)cc1)c1cc(Br)cc(Br)c1O`, for which the Potency in the test with Furin (Homo sapiens) is 27.1 µM (active); in test [2], 19.2 µM (active).
Take `CC(NC(C)(C)C)C(=O)c1cccc(Cl)c1` (stereo not drawn): the Potency result in test [5] and in test [9] was “inactive” in each case. Besides, in test [7], the Potency is 18.5 µM (active). Further, the outcome in test [3] and in test [1] was inactive.
With `CCC1(c2ccc(N)cc2)CCC(=O)NC1=O` (stereo not drawn), the outcome in test [3] and in [1] was inactive.
On to `O=c1c(C2CC(c3ccc(-c4ccc(Br)cc4)cc3)Cc3ccccc32)c(O)sc2ccccc12` (stereo not drawn), for which, in test [2], the Potency is 19.2 µM (active).
Regarding `O=C(O)CCCc1ccc(N(CCCl)CCCl)cc1`, in test [4], the compound was classed as inactive. Moreover, the Potency entry in [5], in [6], in test [8] and in test [9] was “inactive” each time.
Regarding `O=c1[nH]oc2c1CCNC2`, the outcome in test [3] and in test [1] was inactive.
Turning to `O=C1OC(c2ccc(O)c(S(=O)(=O)O)c2)(c2ccc(O)c(S(=O)(=O)O)c2)c2c(Br)c(Br)c(Br)c(Br)c21`, the Potency result with Furin (Homo sapiens) was “inactive”.
With `O=P1(N(CCCl)CCCl)NCCCO1` (stereo not drawn), the result in test [4] and in [1] was inactive. Moreover, the Potency entry in [5], in test [6], in [7], in test [8] and in test [9] was “inactive” throughout.
With `CC(C)N(CCC(C(N)=O)(c1ccccc1)c1ccccn1)C(C)C` (stereo not drawn), the result in test [3] and in test [1] was inactive.
With `CCCN(CCC)C(=O)Cc1c(-c2ccc(Cl)cc2)nc2ccc(Cl)cn12`, the compound was classed as inactive in [4]. For the same compound, the Potency result in [5], in test [7], in test [8] and in test [9] was “inactive” in each case. Also, the Potency in test [6] is 7.37 µM (active).
As to `CC(C)c1cccc(C(C)C)c1O`, the outcome in test [3] and in test [1] was inactive.
Consider `CC(C)(C)NCC(O)c1ccccc1Cl` (stereo not drawn), for which the outcome in test [3] and in [1] was inactive.
In the case of `CCCCCN(C)CCC(O)(P(=O)(O)O)P(=O)(O)O`, the result in [3] and in test [1] was inactive.
As for `C=C(C)[C@H]1CN[C@H](C(=O)O)[C@H]1CC(=O)O`, the result in [3] and in [1] was inactive.
As to `COc1cccc2c1C(=O)c1c(O)c3c(c(O)c1C2=O)C[C@@](O)(C(=O)CO)CC3OC1CC(N2CCOC(OC)C2)C(O)C(C)O1` (stereo partly drawn), the Potency was 0.0522 µM (active) in test [5], 0.0465 µM (active) in [6], 0.0233 µM (active) in test [8] and 0.0235 µM (active) in test [9].

These data come from PubChem BioAssay (NCATS).
